From the supplement of paper PMC8728848
The full list was thinned out, with the strongest signals kept by preference.

Tests used:
Assay in all cases: glycan array binding signal (z-score within array); higher = stronger binding
Details in all cases: glycan notation: IUPAC condensed, linker removed
[1] = biological target: Fuc(a1-2)Gal(b1-3)GlcNAc6S
Outline: (§1)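 Glycan array binding is given as a within-array Z-score, which can be read as non-binding when negative. The arrays, 3228 of them, came from the Consortium for Functional Glycomics database and were retained only where the protein sequence was available. Z-scores were averaged across arrays of the same protein sequence at different concentrations or buffers and across linkers.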

[2] = biological target: Fuc(a1-2)Gal(b1-3)[Fuc(a1-4)]GlcNAc(b1-3)[Fuc(a1-3)[Gal(b1-4)]GlcNAc(b1-6)]Gal(b1-4)Glc
Outline: as §1

[3] = biological target: Fuc(a1-2)Gal(b1-4)GlcNAc(b1-6)GalNAc
Outline: as §1

[4] = biological target: Fuc(a1-2)Gal(b1-4)[Fuc(a1-3)]GlcNAc
Outline: as §1

[5] = biological target: Fuc(a1-2)[Gal(a1-3)]Gal(b1-3)GlcNAc
Outline: as §1

[6] = biological target: Fuc(a1-2)[Gal(a1-3)]Gal(b1-3)GlcNAc(b1-3)GalNAc
Outline: as §1

[7] = biological target: Fuc(a1-2)[Gal(a1-3)]Gal(b1-4)GlcNAc
Outline: as §1

[8] = biological target: Fuc(a1-2)[GalNAc(a1-3)]Gal(b1-4)GlcNAc(b1-2)Man
Outline: as §1

[9] = biological target: Fuc(a1-2)[GalNAc(a1-3)]Gal(b1-4)GlcNAc(b1-3)GalNAc
Outline: as §1

[10] = biological target: Fuc(a1-2)[GalNAc(a1-3)]Gal(b1-4)GlcNAc(b1-6)GalNAc
Outline: as §1

[11] = biological target: Fuc(a1-2)[GalNAc(b1-3)]Gal
Outline: as §1

[12] = biological target: Fuc(a1-3)[Gal(b1-4)]GlcNAc(b1-2)Man
Outline: as §1

Gal(a1-3)Gal(b1-3)GlcNAc = biological target: Gal(a1-3)Gal(b1-3)GlcNAc
Outline: as §1

[13] = biological target: Gal(a1-3)Gal(b1-3)GlcNAc(b1-2)Man(a1-3)[Gal(a1-3)Gal(b1-3)GlcNAc(b1-2)Man(a1-6)]Man(b1-4)GlcNAc(b1-4)GlcNAc
Outline: as §1

[14] = biological target: Gal(a1-3)Gal(b1-4)GlcNAc(b1-6)GalNAc
Outline: as §1

[15] = biological target: Gal(b1-3)GlcNAc(a1-6)Gal(b1-4)GlcNAc
Outline: as §1

[16] = biological target: Gal(b1-3)GlcNAc(b1-3)Gal(b1-4)Glc
Outline: as §1

[17] = biological target: Gal(b1-3)GlcNAc(b1-6)GalNAc
Outline: as §1

[18] = biological target: Gal(b1-3)[Fuc(a1-4)]GlcNAc(b1-3)Gal(b1-3)[Fuc(a1-4)]GlcNAc
Outline: as §1

[19] = biological target: Gal(b1-3)[Neu5Ac(a2-6)]GlcNAc(b1-4)Gal(b1-4)Glc
Outline: as §1

[20] = biological target: Gal(b1-4)GalNAc(b1-3)[Fuc(a1-2)]Gal(b1-4)GlcNAc
Outline: as §1

[21] = biological target: Gal(b1-4)GlcNAc(b1-2)[Gal(b1-4)GlcNAc(b1-6)]Man(a1-6)[GlcNAc(b1-4)][Gal(b1-4)GlcNAc(b1-2)[Gal(b1-4)GlcNAc(b1-4)]Man(a1-3)]Man(b1-4)GlcNAc(b1-4)[Fuc(a1-6)]GlcNAc
Outline: as §1

[22] = biological target: Gal(b1-4)GlcNAc(b1-3)Gal(b1-4)GlcNAc(b1-2)Man(a1-3)[Gal(b1-4)GlcNAc(b1-3)Gal(b1-4)GlcNAc(b1-2)Man(a1-6)]Man(b1-4)GlcNAc(b1-4)GlcNAc
Outline: as §1

Gal3S(b1-4)Glc = biological target: Gal3S(b1-4)Glc
Outline: as §1

[23] = biological target: Gal3S(b1-4)[Fuc(a1-3)]GlcNAc6S
Outline: as §1

Gal6S(b1-4)GlcNAc6S = biological target: Gal6S(b1-4)GlcNAc6S
Outline: as §1

GalNAc(a1-3)Gal = biological target: GalNAc(a1-3)Gal
Outline: as §1

GalNAc(b1-3)Gal = biological target: GalNAc(b1-3)Gal
Outline: as §1

[24] = biological target: GalNAc(b1-3)Gal(a1-4)Gal(b1-4)GlcNAc
Outline: as §1

[25] = biological target: GalNAc(b1-3)Gal(a1-4)Gal(b1-4)GlcNAc(b1-3)Gal(b1-4)Glc
Outline: as §1

[26] = biological target: GalNAc(b1-3)Gal(a1-6)Gal(b1-4)Glc
Outline: as §1

GalNAc3S(b1-4)GlcNAc = biological target: GalNAc3S(b1-4)GlcNAc
Outline: as §1

[27] = biological target: GlcNAc(a1-4)Gal(b1-3)GlcNAc
Outline: as §1

[28] = biological target: GlcNAc(a1-4)Gal(b1-4)GlcNAc(b1-3)Gal(b1-4)GlcNAc
Outline: as §1

[29] = biological target: GlcNAc(b1-2)Man(a1-3)[GlcNAc(b1-2)Man(a1-6)]Man(b1-4)GlcNAc(b1-4)GlcNAc
Outline: as §1

GlcNAc(b1-3)Gal = biological target: GlcNAc(b1-3)Gal
Outline: as §1

GlcNAc(b1-6)GalNAc = biological target: GlcNAc(b1-6)GalNAc
Outline: as §1

[30] = biological target: Man(a1-2)Man(a1-3)[Man(a1-2)Man(a1-6)]Man(a1-6)[Man(a1-2)Man(a1-2)Man(a1-3)]Man
Outline: as §1

[31] = biological target: Man(a1-3)[Man(a1-6)]Man(a1-6)[Man(a1-3)]Man(b1-4)GlcNAc(b1-4)GlcNAc
Outline: as §1

[32] = biological target: Neu5Ac(a2-3)Gal(b1-3)GalNAc(b1-3)Gal(a1-4)Gal(b1-4)Glc
Outline: as §1

[33] = biological target: Neu5Ac(a2-3)Gal(b1-3)[Fuc(a1-4)]GlcNAc(b1-3)Gal(b1-3)[Fuc(a1-4)]GlcNAc
Outline: as §1

Neu5Ac(a2-3)Gal(b1-4)Glc = biological target: Neu5Ac(a2-3)Gal(b1-4)Glc
Outline: as §1

[34] = biological target: Neu5Ac(a2-3)Gal(b1-4)GlcNAc(b1-2)Man(a1-3)[Neu5Ac(a2-3)Gal(b1-4)GlcNAc(b1-2)Man(a1-6)]Man(b1-4)GlcNAc(b1-4)[Fuc(a1-6)]GlcNAc
Outline: as §1

[35] = biological target: Neu5Ac(a2-3)Gal(b1-4)GlcNAc(b1-3)Gal
Outline: as §1

[36] = biological target: Neu5Ac(a2-3)Gal(b1-4)GlcNAc(b1-3)Gal(b1-4)GlcNAc
Outline: as §1

[37] = biological target: Neu5Ac(a2-3)Gal(b1-4)[Fuc(a1-3)]GlcNAc(b1-6)[Neu5Ac(a2-3)Gal(b1-3)]GalNAc
Outline: as §1

[38] = biological target: Neu5Ac(a2-6)Gal(b1-4)GlcNAc(b1-2)[Neu5Ac(a2-6)Gal(b1-4)GlcNAc(b1-4)]Man(a1-3)[GlcNAc(b1-4)][Neu5Ac(a2-6)Gal(b1-4)GlcNAc(b1-4)Man(a1-6)]Man(b1-4)GlcNAc(b1-4)GlcNAc
Outline: as §1

[39] = biological target: Neu5Ac(a2-8)Neu5Ac(a2-8)Neu5Ac(a2-3)[GalNAc(b1-4)]Gal(b1-4)Glc
Outline: as §1

Neu5Ac(b2-6)GalNAc = biological target: Neu5Ac(b2-6)GalNAc
Outline: as §1

B1: Cohesin-mDCIR (Macaca mulatta) (protein)
chain: GLDDLDAVRIKVDTVNAKPGDTVRIPVRFSGIPSKGIANCDFVYSYDPNVLEIIEIEPGDIIVDPNPDKSFDTAVYPDRKIIVFLFAEDSGTGAYAITKDGVFATIVAKVKEGAPNGLSVIKFVEVGGFANNDLVEQKTQFFDGGVNVGDTTEPATPTTPVTTPTTTDDLDAASFQKYSQLLEKMTTKDLVHTTLECVKKNMTTEETAWSCCPKNWKPFSSNCYFISTESASWQKSEKDCARMEAHLLVINTREEQDFIFQNLQEESAYFVGLSDPEGQRHWQWVDRTPYNESSTFWHPHEPSDPDERCVVLNFRKTPKRWGWNDVHCIVHQRSVCEMMKIHLHHHHHH
[1]
  glycan array binding signal (z-score): -0.407
[2]
  glycan array binding signal (z-score): -0.151
[3]
  glycan array binding signal (z-score): 0.7
[4]
  glycan array binding signal (z-score): 0.229
[5]
  glycan array binding signal (z-score): 3.96
[6]
  glycan array binding signal (z-score): -0.241
[7]
  glycan array binding signal (z-score): -0.349
[8]
  glycan array binding signal (z-score): -0.101
[9]
  glycan array binding signal (z-score): -0.338
[10]
  glycan array binding signal (z-score): 5.37
[11]
  glycan array binding signal (z-score): 3.27
[12]
  glycan array binding signal (z-score): -0.274
Gal(a1-3)Gal(b1-3)GlcNAc
  glycan array binding signal (z-score): 8.73
[13]
  glycan array binding signal (z-score): -0.246
[14]
  glycan array binding signal (z-score): 6.42
[15]
  glycan array binding signal (z-score): -0.186
[16]
  glycan array binding signal (z-score): -0.363
[17]
  glycan array binding signal (z-score): 3.16
[18]
  glycan array binding signal (z-score): 4.89
[19]
  glycan array binding signal (z-score): -0.388
[20]
  glycan array binding signal (z-score): -0.103
[21]
  glycan array binding signal (z-score): -0.425
[22]
  glycan array binding signal (z-score): 4.39
Gal3S(b1-4)Glc
  glycan array binding signal (z-score): 5.11
[23]
  glycan array binding signal (z-score): 1.55
Gal6S(b1-4)GlcNAc6S
  glycan array binding signal (z-score): 0.096
GalNAc(a1-3)Gal
  glycan array binding signal (z-score): 0.417
GalNAc(b1-3)Gal
  glycan array binding signal (z-score): 2.45
[24]
  glycan array binding signal (z-score): 1.26
[25]
  glycan array binding signal (z-score): 0.862
[26]
  glycan array binding signal (z-score): 2.77
GalNAc3S(b1-4)GlcNAc
  glycan array binding signal (z-score): -0.436
[27]
  glycan array binding signal (z-score): -0.401
[28]
  glycan array binding signal (z-score): -0.366
[29]
  glycan array binding signal (z-score): -0.313
GlcNAc(b1-3)Gal
  glycan array binding signal (z-score): -0.352
GlcNAc(b1-6)GalNAc
  glycan array binding signal (z-score): 1.02
[30]
  glycan array binding signal (z-score): -0.438
[31]
  glycan array binding signal (z-score): -0.439
[32]
  glycan array binding signal (z-score): -0.388
[33]
  glycan array binding signal (z-score): -0.418
Neu5Ac(a2-3)Gal(b1-4)Glc
  glycan array binding signal (z-score): -0.444
[34]
  glycan array binding signal (z-score): -0.364
[35]
  glycan array binding signal (z-score): -0.377
[36]
  glycan array binding signal (z-score): -0.175
[37]
  glycan array binding signal (z-score): -0.363
[38]
  glycan array binding signal (z-score): -0.257
[39]
  glycan array binding signal (z-score): 0.263
Neu5Ac(b2-6)GalNAc
  glycan array binding signal (z-score): -0.406
